TDP1 block: inhibitors of human tyrosyl-DNA phosphodiesterase TDP1; recombinant TDP1, AlphaScreen DNA substrate cleavage; 350,000 compounds, 0.28% hits; Q9NUW8; Potency, µM (top dose mostly 130 µM), for the others: top-dose activity change, negative = inhibition, usual class: inhibitors; further: potency means the concentration at half of the fitted maximal effect; nearly all actives have a fitted effect of over 40% in size
Target sequence (Q9NUW8 whole entry, looked up): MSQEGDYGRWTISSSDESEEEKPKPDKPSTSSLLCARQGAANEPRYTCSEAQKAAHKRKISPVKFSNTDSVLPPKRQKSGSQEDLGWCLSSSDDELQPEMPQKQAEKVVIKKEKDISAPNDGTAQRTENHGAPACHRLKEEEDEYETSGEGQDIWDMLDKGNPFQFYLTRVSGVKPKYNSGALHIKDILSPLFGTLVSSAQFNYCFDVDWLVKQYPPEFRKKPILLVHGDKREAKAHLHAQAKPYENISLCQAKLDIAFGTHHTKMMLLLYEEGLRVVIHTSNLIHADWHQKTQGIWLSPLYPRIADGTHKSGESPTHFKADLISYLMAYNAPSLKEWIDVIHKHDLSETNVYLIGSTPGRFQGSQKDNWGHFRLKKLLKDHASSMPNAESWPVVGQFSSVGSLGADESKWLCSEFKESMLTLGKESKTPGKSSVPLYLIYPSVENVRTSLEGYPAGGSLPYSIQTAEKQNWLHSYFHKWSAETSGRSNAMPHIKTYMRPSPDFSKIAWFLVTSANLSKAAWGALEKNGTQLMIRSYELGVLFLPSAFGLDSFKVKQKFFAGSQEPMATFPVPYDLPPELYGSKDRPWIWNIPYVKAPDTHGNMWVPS
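E. coli-derived human Tdp1, 1 nM final. Cpd preinc 15 min RT; substrate 15 nM final, 5 min RT; AS bead mix 10 ug/ml final, 10 min RT. Signal loss = tyrosine-FITC cleavage. No-enzyme wells = max signal.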
DT40 TDP1 no CPT: qHTS for Inhibitors of human tyrosyl-DNA phosphodiesterase 1 (TDP1): qHTS in cells in absence of CPT; DT40 Tdp1-/- hTDP1 cells, no CPT, ATP luminescence, 48 h; Potency, µM (top dose mostly 46.2 µM), for the others: at the highest dose activity change, negative = growth inhibition, usual class: inhibitors; 420,000 compounds, 15% hits; AID 686978, 2013; further: potency means the concentration at half of the fitted maximal effect; nearly all actives have a fitted effect of over 55% in size
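Chicken DT40 Tdp1-/- cells stably complemented with human TDP1 were seeded at 400 cells/well with DMSO in place of 20 nM camptothecin. After compound pinning, cells grew at least 48 hr at 37 °C; viability read by CellTiter-Glo luminescence.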
IL1B secr inh: blocks inflammasome-driven IL-1 beta release | 360,000 compounds, 4.7% hits | activity change, % at 57.5 µM | THP-1 LPS/ATP IL-1B secretion, AlphaLISA, 16 h; hits give low values; in the data active means activity change below about -50%; inconclusive means mostly about -30% to -49%
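THP-1 cells pretreated 1 hr with compounds (up to 57.5 uM final), then stimulated with LPS (250 ng/mL final) plus ATP (1.25 mM final); secreted IL-1B measured by AlphaLISA after 16 hr, decreased signal indicating inhibition.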
ELG1 repair inh: blocks ELG1-dependent DNA repair in HEK293T cells | 330,000 compounds, 2.3% hits | HEK293T ELG1-luciferase reporter, luminescence, 16 h; DNA damage induced by 5-fluorouridine | Potency, µM (titrated, usually from 46.1 µM), for the others: at the highest dose activity change, negative = inhibition, most hits filed as inhibitors | AID 504467; further: potency means the concentration at half of the fitted maximal effect; nearly all actives have a fitted effect of over 55% in size
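Luminescence from the luciferase reporter, measured 30 min after ONE-Glo reagent at room temperature, was the read-out. Beforehand, 2,000 cells per well were exposed for 16 hr at 37 °C to 5-fluorouridine together with compound or vehicle.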
Giardia killer: kills Giardia lamblia | activity change, % at 7.66 µM, hits read low | 340,000 compounds, 0.15% hits | Giardia lamblia trophozoite viability; in the data active means activity change below about -80%; inconclusive means between about -30% and that limit;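 further: parasites exposed to compound for two days anaerobically before the ATP read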
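Trophozoite viability was measured as ATP-dependent luminescence, read 15-30 min after reagent addition. Before that, parasites at 100 cells/well were exposed to compounds for 48 h, anaerobically, at 37 deg C.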
TDP1 cell CPT: DT40-hTDP1 cell growth loss with CPT; chicken DT40 Tdp1-/-;hTDP1 cells + 20 nM CPT, ATP luminescence, 48 h; Potency, µM (top dose mostly 46.2 µM), inactives show top-dose activity change, negative = growth inhibition, actives largely listed as inhibitors; 420,000 compounds, 12% hits; further: potency means the concentration at half of the fitted maximal effect; nearly all actives have a fitted effect of over 55% in size
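Chicken DT40 Tdp1-/- cells complemented with human TDP1, 400 cells/well, exposed to compounds plus 20 nM camptothecin for at least 48 h at 37 C; viability read as ATP content by CellTiter-Glo luminescence.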
* = called active by the depositor; ? = inconclusive; . = no result shown; [ ] = remark or other dose. Hits are enriched below; roughly 19% of the tested compounds scored in any of these assays. Unless noted, the call rests on the fitted dose curve; in most records, active means well fitted curve in the direction sought with a large enough effect; inconclusive means small, poorly fitted or top-dose-only effect, or another doubt; inactive means no such curve, though single readings can be large; an effect the other way counts as inactive or inconclusive. On the % scale 0 is the no-effect control and ±100 the full control effect.

SMILES | TDP1 block | DT40 TDP1 no CPT | IL1B secr inh | ELG1 repair inh | Giardia killer | TDP1 cell CPT
COc1nc(NCCN2CCOCC2)nc(Nc2ccccc2)n1 | 5% | 8% | 8 | ? | -9 | 27%
C#CCOCCOCCOCCNc1nc(N2CCN(C(=O)CCCCCCCCCCNC(=O)[C@H]([C@@H](C)CC)n3cc(CCCCCN)nn3)CC2)nc(N2CCN(C(=O)CCCCCCCCCCNC(=O)[C@@H]([C@H](C)CC)n3cc(CCCCCN)nn3)CC2)n1 | 11% | . | . | ? | . | .
COc1ccc(O)c(/C=N/NC(=S)Nc2cccc(S(=O)(=O)N(C)C)c2)c1 | 3% | 6.5µM* | -63* | ? | -3 | 6.5µM*
COCCN(C(=O)Cc1coc2cc(C)c(C)cc12)c1c(N)n(Cc2ccccc2)c(=O)[nH]c1=O | -8%[0.505 µM] | 3% | -2 | 11% | -10 | 0%
Cc1cc(C)cc(N2CCn3c2nc2c3c(=O)n(CCCc3ccccc3)c(=O)n2C)c1 | -3% | -7% | . | . | . | -1%
Cc1noc(C)c1COc1ccccc1C(=O)NCCc1ccc(Cl)cc1 | -4% | ? | -69* | ? | 3 | ?
COc1ccc2c(c1)c(=O)c(C(=O)c1ccc(F)cc1)cn2CC(=O)Nc1ccc2c(c1)OCO2 | 4% | ? | . | . | . | -28%
CCOC(=O)C(NC(=O)CCl)(Nc1sc(C)c(CC)c1C#N)C(F)(F)F (stereo not drawn) | 3% | 6.5µM* | -107* | -21% | 28 | ?
Cc1ccc(-n2ncc(C(=O)NCCc3ccccc3)c2C2CCN(C(=O)OC(C)(C)C)CC2)c(C)c1 | 5% | ? | . | . | . | ?
C[C@]12CCC(=O)C=C1CCC1C2C(O)C[C@]2(C)C1CC[C@]2(O)C(=O)COC(=O)CCC(=O)O (stereo partly drawn) | 9% | -7% | . | . | . | 4%
COc1ccccc1CNC(=O)c1cn(C)c2ccc(S(=O)(=O)N3CCC(C)CC3)cc2c1=O | 5% | 0% | . | . | . | -5%
CCOC(=O)c1ccc(NC(=O)Cn2nnc(-c3ccccc3)n2)cc1 | 3% | ? | -20 | 6% | -7 | ?
COc1ccc(C(=O)NC(c2ccc(OC)c(OC)c2)c2cc(Cl)c3cccnc3c2O)cc1 (stereo not drawn) | . | 5.6µM* | . | . | . | 5µM*
Cc1c(C)n(Cc2ccccc2)c2ncnc(NCCO)c12 | . | ? | 23 | -2% | 6 | 4%
Cc1ccc(C)c(N2CCN(C(=O)c3ccc4c(c3)c(C)c(C)n4C)CC2)c1 | 11% | 16µM* | 3 | ? | 23 | 23µM*
CCOC(=O)c1cnc2c(C)c(Cl)ccc2c1NCCc1ccc(OC)c(OC)c1 | . | 16µM* | . | . | . | ?
CCNc1nc(NCC)n2c(SC(C)C(=O)c3ccc(C)cc3)nnc2n1 (stereo not drawn) | -5% | 13µM* | 1 | 5% | 2 | ?
CC1(c2ccccc2)O[C@@H]2C[C@H]3[C@@H]4CCC5=CC(=O)C=C[C@]5(C)[C@@]4(F)[C@@H](O)C[C@]3(C)[C@]2(C(=O)CO)O1 (stereo partly drawn) | -1% | ? | -67* | 0% | 39 | ?
CCC1(c2ccccc2)NC(=O)N(CC(=O)Nc2cc(S(=O)(=O)N3CCCCC3)ccc2N(C)C)C1=O (stereo not drawn) | 1% | 21µM* | -30 | -9% | 15 | ?
CCOc1cc2[nH]c(=S)n(C3CCN(Cc4ccccc4)CC3)c(=O)c2cc1OCC | 4% | ? | 23 | 2% | 10 | -9%
COCCN(Cc1cc2cc(C)cc(C)c2nc1Cl)C(=O)Nc1ccccc1 | 0% | 3.3µM* | 38 | -19% | 28 | 4.6µM*
Nc1[nH]c(C(=O)c2ccccc2)c(-c2ccccc2Br)c1C(=O)NCCc1c[nH]c2ccccc12 | . | 21µM* | ? | . | . | 16µM*
COc1ccccc1CNC(=O)C1(c2cccs2)CCOCC1 | 0% | ? | . | . | . | -26%
CCOC(=O)c1ccc(NC(=S)N2CCN(CCNC3=CC(=O)CC(C)(C)C3)CC2)cc1 | 1% | -4% | -15 | -1% | -1 | 3%
CC(=O)N(C1CC(C)C(C#N)(C#N)C1(C#N)C#N)N(C)C (stereo not drawn) | 11% | 0.58µM* | -112* | -8% | 1 | 0.52µM*
SMILES | TDP1 block | DT40 TDP1 no CPT | IL1B secr inh | ELG1 repair inh | Giardia killer | TDP1 cell CPT
CCNc1nc(C#N)nc(N2CCOCC2)n1 | 0% | 13µM* | . | . | 7 | ?
CCCN1CCN(CCCNC(=O)c2ccc(NC(=O)C3=C(C)OCCS3)cc2)CC1 | 2% | 19% | -20 | -5% | 1 | -8%
CCc1nc2sc(C(C)=O)c(N)c2c2c1CCCC2 | 3% | 15µM* | -2 | -1% | 14 | ?
CCOc1ccc(CCNC(=O)c2c(C)oc3ncn(CC(C)C)c(=O)c23)cc1OCC | -3% | ? | . | . | . | -28%
O=C(Nc1ccccc1)C1Cc2c(-c3cccc(F)c3)ccnc2O1 (stereo not drawn) | . | ? | -63* | . | . | 21µM*
CC(=O)CSc1nc2cc3c(cc2cc1C#N)OCCO3 | 5% | ? | -3 | ? | -18 | 15µM*
COc1ccccc1N(C)S(=O)(=O)c1ccc(C(=O)NCc2ccc3c(c2)OCO3)cc1 | 7% | 23µM* | 1 | ? | 13 | -14%
O=C(c1ccc(OC2CCN(CCc3ccccc3)CC2)cc1)N1CCC(CO)CC1 | 4% | 14% | -12 | 0% | 7 | -6%
O=C(C1CC1)N1CCC(Oc2cccc(C(=O)N3CCCCC3CCO)c2)CC1 (stereo not drawn) | 7% | 11% | 7 | 4% | 9 | -26%
CC(C)(C)C(=O)N1CCN(c2ccc([N+](=O)[O-])c(NCc3cccnc3)c2)CC1 | 3% | 4.1µM* | -5 | ? | 6 | 4.1µM*
O=C1CC(NS(=O)(=O)c2cc(F)ccc2F)CN1c1cccc(F)c1 (stereo not drawn) | . | 5% | 24 | 20% | -1 | 13%
Cc1ccc(CS(=O)(=O)c2ccc(C(=O)N3CCCCC3)cc2[N+](=O)[O-])cc1 | 6% | ? | -12 | -23% | 30 | ?
Cn1c(=O)[nH]c(=O)c2c1nc(N1CCCC1)n2CCCSc1nnnn1-c1ccccc1 | 3% | 16µM* | 0 | ? | ? | 21µM*
O=C(NCc1cccc(C(F)(F)F)c1)c1[nH]c(C(F)(F)F)nc1-c1ccccc1 | . | ? | 34 | . | . | ?
Cc1cccc(C(=O)Nc2ccc(OCc3cc(=O)n4ccsc4n3)cc2)c1 | 4% | -23% | . | . | . | -29%
Cc1ccc(C(c2c(NC(=O)c3ccco3)sc(C)c2C)N2CCOCC2)cc1 (stereo not drawn) | . | ? | -3 | . | . | ?
CC(C)CN(CC(C)C)c1ccc(/C=N/n2cnnc2)cc1[N+](=O)[O-] | 6% | ? | -55* | -12% | 8 | ?
COc1ccc(CNc2nc3ccccc3n2Cc2ccc(Cl)cc2)cc1OC | 4% | 13µM* | -89* | -13% | -6 | 16µM*
COc1ccc(CN(C)CCCn2cnc(C(=O)Nc3ccc(C)c(C)c3)n2)cc1OC | . | ? | -11 | . | -17 | -27%
CC(C)c1ccc(NC(=O)c2ccc3c(c2)CCCN3S(C)(=O)=O)cc1 | 2% | 4.1µM* | . | . | . | 6.5µM*
Cc1cc(C)n(-c2nc(Nc3ccccc3C(F)(F)F)nc(-n3nc(C)cc3C)n2)n1 | 7% | 15µM* | -54* | 13µM* | ? | 16µM*
